# Assay outcomes as filed in PubChem BioAssay.
# Compounds with a hit are over-represented: about 2.3% of the library has one in this group of screens.
# MmCpn inh: inhibitors of Methanococcus maripaludis chaperonin TRiC (MmCpn). purified Mm-Cpn ATPase, ADP Transcreener TR-FRET. Potency, µM (highest dose often 76.9 µM), inactives show top-dose activity, negative = inhibition, actives largely listed as inhibitors. 330,000 compounds, 0.031% hits; further: potency means the concentration at half of the fitted maximal effect; on the % scale 0 is the no-effect control and ±100 the full control effect; nearly all actives have a fitted effect of over 80% in size
#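 ATP (10 uM final) was added to archaeal chaperonin (25 nM final) after 10 min exposure to test compound at 37°C; after 30 min further incubation, ADP was detected by competitive TR-FRET.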
# aSyn yeast inh: rescues yeast growth from alpha-synuclein toxicity | Yeast expressing alpha-synuclein, growth rescue, BacTiter-Glo, 24 h | Potency, µM (series often up to 46.1 µM), for the others: top-dose growth rescue (activation), actives largely listed as activators | 370,000 compounds, 0.14% hits; further: potency means the concentration at half of the fitted maximal effect; % of control where 0% means no effect; nearly all actives have a fitted effect of over 65% in size
#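 Readout is rescue of growth in alpha-synuclein-expressing yeast, so inhibitors of toxicity appear as activators. Growth after 24 hr at 30 deg C in galactose medium is quantified by luminescence.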
# TDP43 rescue: rescues yeast growth from TDP-43 toxicity. TDP-43 expressing yeast growth rescue, BacTiter-Glo, 24 h. Potency, µM (top dose mostly 46.1 µM), without a hit: at the top dose growth rescue (activation), usual class: activators. 410,000 compounds, 1.8% hits. AID 652104; further: potency means the concentration at half of the fitted maximal effect; % of control where 0% means no effect; nearly all actives have a fitted effect of over 50% in size
#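 Galactose-induced TDP-43 yeast, OD600=0.02, compound pinned; 24 hr, 30 deg C; BacTiter-Glo luminescence for growth. Inhibitors of TDP-43 toxicity read as activators.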
# Abeta rescue: compounds reversing amyloid beta toxicity in yeast; yeast expressing A-beta42, growth rescue, OD600, 48 h; response scale: 0% DMSO, 100% iron-clioquinol control; Potency, µM (titrated, usually from 46.1 µM), usual class: activators; 410,000 compounds, 0.063% hits; AID 1347071; further: potency means the concentration at half of the fitted maximal effect; nearly all actives have a fitted effect of over 55% in size
#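 Growth rescue measured by 600 nm absorbance after 48 h yeast culture at 30 C with compound. Values normalized between DMSO and an equimolar ferric chloride plus clioquinol control.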
# CCT modulator: changes cytosolic chaperonin activity | 360,000 compounds, 0.3% hits | activity change, % (test concentration not listed), hits read low | purified chaperonin ATPase assay, HTRF ADP detection, 30 min; in the data active means activity change below about -30%; further: on the % scale 0 is the no-effect control and ±100 the full control effect
#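 First, chaperonin was dispensed at 40 nM or 20 nM final depending on batch activity. Next, compounds were pinned at 76 uM and ATP added at 10 uM. After 30 min at 37 °C, ADP detection reagents ran 30 min at ambient temperature.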
# FUS yeast rescue: rescues growth of FUS-expressing yeast. S. cerevisiae FUS-expressing, growth rescue, OD600, 24 h. Potency, µM (top dose mostly 76.6 µM), hits mostly activators. 390,000 compounds, 0.24% hits. AID 1347120;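 further: potency means the concentration at half of the fitted maximal effect; plate controls were DMSO vehicle for no effect and reference control for full effect; nearly all actives have a fitted effect of over 55% in size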
#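 Yeast FUS proteinopathy model; galactose-induced FUS (2%), starting OD 0.005. Cpds in dilution series, 24hr, 30C, 99% humidity. Abs 600 nm growth. Pos ctrl CP55940 (top 92uM final); neg ctrl DMSO.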
# Starred values were filed as active, the others as inactive; i = inactive; ? = inconclusive; . = no result given; [ ] = remark or other dose. Unless noted, the call rests on the fitted dose curve; in most records, active means well fitted curve in the direction sought with a large enough effect; inconclusive means small, poorly fitted or top-dose-only effect, or another doubt; inactive means no such curve, though single readings can be large; an effect the other way counts as inactive or inconclusive.
SMILES,MmCpn inh,aSyn yeast inh,TDP43 rescue,Abeta rescue,CCT modulator,FUS yeast rescue
COc1ccc(C(=O)COC(=O)c2cc(S(=O)(=O)N3CCCCC3)ccc2N2CCOCC2)c(OC)c1,-26.8%,2.8%,?,i,2.0,15.8µM*
O=C(NCCc1ccccc1)O[C@H]1CC[C@@]23CCCN2C(=O)CCC[C@H]3C1,.,.,.,.,.,i
Cc1ccc(S(=O)(=O)c2nc(-c3cccs3)oc2SC(C)C)cc1,.,.,7.7%,i,.,i
Cc1cc(C)c(S(=O)(=O)NCCn2ccc3ccccc32)c(C)c1,-1.0%,?,12.6µM*,?,0.2,i
CCOc1ccc(NC(=O)CN(c2cccc(C(F)(F)F)c2)S(C)(=O)=O)cc1,3.1%,3.7%,12.6µM*,i,-0.5,i
COc1ccc(S(=O)(=O)N(C)CC(=O)Nc2ccccc2SC)cc1,2.1%,2.4%,3.5%,i,-0.7,i
Fc1ccccc1SCc1nnc(-c2ccccc2Br)o1,-2.9%,13.2%,22.4µM*,i,-0.4,i
CCCCNC(=S)N/N=C/C1=CCC2CC1C2(C)C (configuration not stated),0.8%,-10.3%,-17.1%,?,-2.7,i
O=C(O)c1ccc(NCc2cccc(Br)c2)cc1,-1.7%,?,11.2µM*,i,-0.7,i
c1cnc(SCC2CCCCC2)c(-c2nc3ccccc3[nH]2)c1,.,.,.,.,.,i
COCc1cc(C)nc2oc(C(=O)c3ccccc3)c(N)c12,-1.2%,25.4%,12.6µM*,i,-2.4,i
Cc1ccc(S(=O)(=O)N2CCN(C(=O)N(C)C)CC2)cc1C,0.3%,-6.1%,-24.0%,i,-51.5*,i
O=C(COc1ccc([N+](=O)[O-])cc1)NNC(=S)NC(=O)c1ccc(Br)cc1,-0.6%,?,18.0%,i,-3.6,i
Cn1ncc2c(Nc3ccc4ccccc4c3)ncnc21,-1.8%,-6.1%,10µM*,i,3.5,i
O=C(c1ccc2c(c1)N(Cc1ccc(Cl)cc1)C(=O)c1ccccc1S2(=O)=O)N1CCCC1,.,.,6.5%,i,.,31.6µM*
CCC(=O)N1CCc2cc(Br)cc(S(=O)(=O)CCC(=O)NCCc3cccc(C)c3)c21,.,.,2.9%,i,.,i
CCc1cc(/C=C/c2ccnc3ccccc23)ccc1N(C)C,.,-18.2%,.,.,.,.
O=C(Nc1cccc(-c2nc3ncccc3o2)c1)c1ccccc1,-3.0%,-0.3%,15.8µM*,i,-2.2,i
O=C(O)/C=C/c1ccc([N+](=O)[O-])o1,0.6%,9.3%,10µM*,i,1.8,i
O=c1[nH][nH]c2c1[C@H](c1ccc(Cl)cc1)O[C@H](C1CC1)C2,.,1.3%,11.2µM*,i,0.8,i
O=S(=O)(c1ccccc1)N1CCN=C1SCc1c(F)cccc1Cl,-1.5%,6.9%,11.2µM*,i,-0.5,.
Cc1csc(NC(=O)c2ccc(Cn3nc(C)c(Br)c3C)o2)n1,0.9%,-53.6%,?,i,-2.3,i
O=c1[nH][nH]c2c1[C@H](c1ccc(F)cc1)O[C@H](C1CCCCC1)C2,.,0.8%,31.6µM*,i,-10.9,?
O=S(=O)(CCSc1nc2ccccc2s1)c1nc2ccccc2s1,-3.2%,-54.2%,2.51µM*,i,0.3,i
CCCCNC(=S)N(C)/N=C/c1c(F)cccc1F,-0.7%,-14.3%,?,i,-2.0,.
SMILES,MmCpn inh,aSyn yeast inh,TDP43 rescue,Abeta rescue,CCT modulator,FUS yeast rescue
Cc1cnc(C(=O)OC(C(=O)Nc2cc(C(F)(F)F)ccc2Cl)c2ccccc2)cn1 (configuration not stated),?,1.8%,17.8µM*,?,-0.3,i
Cc1cc(C(=O)CCl)c(C)n1CCc1ccc(Cl)cc1,-0.5%,-0.1%,4.2%[9.22 µM],i,-1.9,i
CSc1ccccc1NC(=O)c1cc(C(C)C)on1,-1.6%,1.4%,11.2µM*,i,0.3,i
Cc1ccc(-c2nc(CS(=O)CC(=O)NC3CCCCC3)c(C)o2)cc1 (configuration not stated),0.3%,10.1%,0.8%,i,-7.2,i
COc1cc(SC)ccc1C(=O)N1CCN(c2ccccc2F)CC1,0.6%,1.2%,11.2µM*,i,-0.6,i
CCOC(=O)c1c(-c2cccc([N+](=O)[O-])c2)csc1NC(=O)C1CC1,-1.2%,4.9%,20.0%,i,-3.8,i
Cc1cc(NC(=S)NC(=O)C2CC2)ccc1Br,1.0%,-37.0%,15.8µM*,i,-2.9,i
COc1ccc(N/C(C)=C/C(=S)Nc2ccccc2)cc1,-1.3%,22.4%,12.6µM*,i,-1.1,i
CCCCCCCCc1nc(=S)[nH][nH]1,-0.4%,-1.5%,12.6µM*,i,1.0,i
O=C(Nc1nnc(C2CC2)o1)c1ccc(S(=O)(=O)N2CCCc3ccccc32)cc1,2.6%,?,17.8µM*,?,-2.2,i
c1ccc(-c2nnc(CN3CCN(c4ccccc4)CC3)o2)cc1,-0.6%,-0.7%,24.1%,i,-1.1,i
COc1cccc(N2CCN(CC(=O)NCc3c(F)cccc3F)CC2)c1,.,.,.,.,.,i
CC(C)C(=O)N1CCC1(C)C(=O)Nc1ccccc1OC(F)F (configuration not stated),.,2.7%,21.0%,i,-9.2,i
NC(=O)C1CCN(c2nc(-c3ccc(N)cc3)cs2)CC1,.,.,.,.,.,i
Cc1cccc(Nc2c3c(nc4nncn24)CCC3)c1,.,.,17.8µM*,i,.,i
O=c1c2c3c(sc2nc(NCCO)n1Cc1ccco1)CCCCC3,-0.5%,8.4%,-3.6%[0.397 µM],i,1.8,i
COc1ccc(CC(=O)N/N=C(\C)c2cccnc2)cc1,-8.0%,2.6%,-3.8%,i,-1.9,i
CCc1cccc(CC)c1NC(=O)c1cccc(NC(=O)c2ccccc2)c1,1.2%,-7.6%,21.4%,i,1.0,i
Cc1cccc(NC(=O)c2nc[nH]c2C(=O)N[C@@H](CC(C)C)C(=O)OC(C)(C)C)c1,3.3%,-2.4%,24.1%,6.31µM*,1.2,i
COc1ccc2c(Cl)c(C(=O)N/N=C/c3ccncc3)sc2c1,-3.5%,-3.2%,-4.4%,i,1.8,i
COc1ccc(-c2nc(CSCC(=O)N3CCN(c4cccc(C)c4C)CC3)c(C)o2)cc1OC,.,.,?,i,.,25.1µM*
